PubChem BioAssay AID720690 (Broad Institute, 2013)
Entries with a potency or affinity are not part of this list. The source made the active and inactive calls.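 Rule for the calls: active = every repeat run showing a signal drop whose fitted half-maximal concentration is at most twice the top tested concentration; inconclusive = repeat runs disagree, or flat partial drop, or poor fit; inactive = the rest.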

Experiment: general mammalian cell viability loss – activator set, cherry-pick, cytotoxicity control for miR-122 modulator project, dose response (AID 720690);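 note: 0% = neutral control wells and -100% = MG132 cytotoxic control wells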
Conditions: HEK293T viability, CellTiter-Glo luminescence, 48 h; series mostly up to 26 µM; activity change, negative = cytotoxicity: at the top concentration

Row | Structure (SMILES) | activity change, negative = cytotoxicity
1 | CCCNC(=O)N1[C@H](CNC(=O)c2ccc(F)cc2)[C@H](c2ccccc2)[C@@H]1CO | -5.2% [at 23.5 µM] (inactive)
2 | CC(C)NC(=O)N(C)C[C@H]1Oc2cc(C#C[C@H](C)O)ccc2S(=O)(=O)N([C@@H](C)CO)C[C@H]1C | -2.83% (inactive)
3 | O=C(CSc1nc2ccccc2s1)N1CCOCC1 | -6.56% (inactive)
4 | CN(C[C@@H]1[C@@H](c2ccccc2)[C@H](CO)N1C(=O)C1CCC1)C(=O)c1ccccn1 | -5.49% (inactive)
5 | Cc1cc(C(=O)Nc2ccc3c(c2)C(=O)N(C)[C@@H]2CC[C@@H](CC(=O)N[C@H](C)c4ccccc4)O[C@H]2CO3)no1 | 11.4% (inactive)
6 | C/C=C/c1ccc([C@H]2[C@@H](CO)N(Cc3ccccn3)[C@H]2CNC(=O)CC)cc1 | -6.36% (inactive)
7 | CCCNC(=O)N1C[C@@H]2[C@H](c3ccccc31)[C@@H](CO)N2Cc1cc(F)ccc1F | -7.29% [at 23.5 µM] (inactive)
8 | CC(C)NC(=O)Nc1ccc2c(c1)C(=O)N(C)[C@H]1CC[C@H](CC(=O)NCC(F)(F)F)O[C@H]1CO2 | 12.3% (inactive)
9 | CC(C)C(=O)Nc1ccc2c(c1)C(=O)N(C)[C@H]1CC[C@H](CC(=O)NCCc3ccccc3)O[C@H]1CO2 | -2.16% (inactive)
10 | Cc1nn(C)cc1NC(=O)C[C@@H]1CC[C@@H]2[C@@H](COc3ccc(NC(=O)Nc4cccc(Cl)c4)cc3C(=O)N2C)O1 | -5.53% (inactive)
11 | Cc1cc(C(=O)Nc2ccc3c(c2)C(=O)N(C)[C@@H]2CC[C@H](CC(=O)N[C@@H](C)c4ccccc4)O[C@H]2CO3)no1 | 7.69% (inactive)
12 | CNC(=O)C[C@H]1CC[C@H]2[C@H](COc3ccc(NC(=O)c4cccc(F)c4)cc3C(=O)N2C)O1 | -2.89% (inactive)
13 | C/C=C/c1ccc([C@@H]2[C@@H](CO)N(C(=O)C3CC3)[C@H]2CN(C)C(=O)CC2CC2)cc1 | 5% (inactive)
14 | N#CCc1c(C#N)c(N)nc(N2CCN(S(=O)(=O)c3ccccc3)CC2)c1C#N | -7.64% (inactive)
15 | COCC(=O)N(C[C@@H]1[C@@H](c2ccccc2)[C@@H](CO)N1C(=O)NC(C)C)C(C)C | 8.23% (inactive)
16 | c1ccc(-n2nnnc2NCCc2c[nH]c3ccccc23)cc1 | -12.3% (inactive)
17 | CN(C)CCCNC(=O)C[C@H]1CC[C@H]2[C@@H](COc3ccc(NC(=O)c4ccccc4F)cc3C(=O)N2C)O1 | 3.67% (inactive)
18 | C/C=C/c1ccc([C@@H]2[C@@H](CO)N(Cc3ccccn3)[C@H]2CNC(=O)CC)cc1 | 22.3% [at 23.5 µM] (inactive)

Row | Structure (SMILES) | activity change, negative = cytotoxicity
19 | COCC(=O)N(C)C[C@H]1Oc2cc(C#Cc3cccnc3)ccc2S(=O)(=O)N([C@H](C)CO)C[C@H]1C | -6.95% (inactive)
20 | C/C=C/c1ccc([C@@H]2[C@@H](CN(C)C(=O)CC)N(C(=O)NC(C)C)[C@H]2CO)cc1 | -10.7% (inactive)
21 | COc1cccc(CNC(=O)C[C@H]2CC[C@@H]3[C@H](COc4ccc(NC(C)=O)cc4C(=O)N3C)O2)c1 | -12.8% (inactive)
22 | CCOC(=O)CSc1nnnn1-c1cccc2ccccc12 | 1.77% (inactive)
23 | CCCNC(=O)C[C@@H]1CC[C@@H]2[C@@H](COc3ccc(NC(=O)c4ccc(C(F)(F)F)cc4)cc3C(=O)N2C)O1 | -6.55% (inactive)
24 | O=C(CNCCC1=CCCCC1)Nc1ccccc1N1CCCCCC1 | -25.6% (inactive)
25 | C/C=C/c1ccc([C@H]2[C@@H](CO)N(Cc3ccccn3)[C@H]2CNC(C)=O)cc1 | -9.49% [at 23.5 µM] (inactive)
26 | CNC(=O)C[C@@H]1CC[C@H]2[C@@H](COc3ccc(NC(=O)C(C)C)cc3C(=O)N2C)O1 | -2.67% (inactive)
27 | CN1C(=O)c2cc(NC(=O)c3ccc4c(c3)OCO4)ccc2OC[C@H]2O[C@H](CC(=O)O)CC[C@@H]21 | 1.22% (inactive)
28 | C/C=C/c1ccc([C@H]2[C@@H](CO)N[C@@H]2CN(CC(C)C)C(=O)c2ccccn2)cc1 | 13.9% (inactive)
29 | CCNC(=O)C[C@@H]1CC[C@H]2[C@@H](COc3ccc(NC(=O)Nc4ccc(F)cc4)cc3C(=O)N2C)O1 | -8.16% (inactive)
30 | CCOc1ccc(CCNC(=O)C2CCN(S(=O)(=O)N3CCC(C)CC3)CC2)cc1OCC | 23% (inactive)
31 | CNC(=O)C[C@H]1CC[C@@H]2[C@H](COc3ccc(NC(=O)C(C)C)cc3C(=O)N2C)O1 | -17.7% [at 23.5 µM] (inactive)
32 | NS(=O)(=O)c1ccc(Nc2nc(-c3cccnc3)cs2)cc1 | -0.393% (inactive)
33 | CN1C(=O)c2cc(NC(=O)c3cccc(F)c3)ccc2OC[C@H]2O[C@@H](CC(=O)O)CC[C@@H]21 | -1.64% (inactive)
34 | CCNC(=O)C[C@@H]1CC[C@H]2[C@H](COc3ccc(NC(=O)c4cccc(C(F)(F)F)c4)cc3C(=O)N2C)O1 | -6.43% [at 23.5 µM] (inactive)
35 | COC(=O)C[C@H]1CC[C@H]2[C@@H](COc3ccc(NC(=O)Nc4c(C)noc4C)cc3C(=O)N2C)O1 | 4.81% (inactive)
